Source: PubChem BioAssay
Compounds with a hit are over-represented: about 11% of the library has one in this group of screens.
BAZ2B block – blocks human BAZ2B. actives 4.4% (n = 360,000). AID 504333. AlphaScreen BAZ2B-H3K14Ac peptide displacement. Q9UIF8. Potency, µM (titrated, usually from 114 µM), inactives show top-dose activity change, negative = inhibition, hits mostly inhibitors; note: % is set by controls: 0 for no effect and ±100 for the full control effect; nearly all actives have a fitted effect of over 60% in size
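Compounds, titrated to a top concentration of 110 uM, were incubated 30 min at room temperature with preformed BAZ2B/acetyl-K14 H3 peptide complex (50 nM each). Proximity signal was measured by AlphaScreen after 20 min with beads.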
L3MBTL1 inh – blocks human L3MBTL1; AlphaScreen L3MBTL1–H3K9me1 peptide binding; Potency, µM (series often up to 57.1 µM), without a hit: top-dose activity, negative = inhibition, usual class: inhibitors; actives 0.66% (n = 230,000); note: % is set by controls: 0 for no effect and ±100 for the full control effect; nearly all actives have a fitted effect of over 60% in size
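L3MBTL1 50 nM + b-AHA-H3(1-15)K9me1 75 nM, 30 min RT; compound added, 30 min RT; streptavidin donor/Ni-chelate acceptor beads 10 ug/mL each final, 30 min RT dark; AlphaScreen read.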
HP1b binding inh – HP1-beta chromodomain-methylated histone interaction inhibition; P83916; AlphaScreen HP1-beta / biotin-H3K9me3 peptide binding; Potency, µM (highest dose often 114 µM), for the others: top-dose activity change, negative = inhibition, usual class: inhibitors; actives 0.56% (n = 390,000); AID 540317; note: nearly all actives have a fitted effect of over 70% in size
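HP1-beta protein (50 nM final) preincubated 30 min at room temperature with biotinylated H3(1-18)K9me3 peptide (50 nM) in PBS pH 7.4, 0.01% Tween-20, then compound added for 30 min. AlphaScreen streptavidin donor/nickel chelate acceptor beads (10 ug/mL final), 30 min dark, luminescence read.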
G9a inh – inhibitors of human histone lysine methyltransferase G9a; Q96KQ7; G9a H3K9 monomethylation, AlphaScreen, 2 h; Potency, µM (highest dose often 102 µM), inactives show at the top dose activity, negative = inhibition, actives largely listed as inhibitors; actives 8.8% (n = 350,000); note: % is set by controls: 0 for no effect and ±100 for the full control effect; nearly all actives have a fitted effect of over 75% in size
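Methyltransferase reactions run at room temperature for 2 h (20 nM enzyme, 500 nM biotin-H3K9 peptide, 20 uM SAM) after a 15 min compound preincubation; product detected by AlphaScreen beads and anti-H3K9me1 antibody.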
JMJD2A Tudor inh – inhibitors of human JMJD2A Tudor domain | actives 4.4% (n = 390,000) | O75164 | Potency, µM (doses to about 114 µM), inactives show at the top dose activity change, negative = inhibition, hits mostly inhibitors | AlphaScreen JMJD2A-Tudor / H3K4me3 peptide binding; note: % is set by controls: 0 for no effect and ±100 for the full control effect; nearly all actives have a fitted effect of over 50% in size
* hit, by the source's call; ? = inconclusive; / = no result shown; ! = not active in a repeat; [ ] = dose if it differs, or a comment. Calls come from the whole dose curve; as a rule, active = well fitted inhibition curve with a large enough effect; inconclusive = small, poorly fitted or top-dose-only effect; inactive = no such curve, though single readings can be large or run the other way. Potency is the fitted concentration of half-maximal effect.

SMILES | BAZ2B block | L3MBTL1 inh | HP1b binding inh | G9a inh | JMJD2A Tudor inh
Cc1ccsc1CN(Cc1ccco1)C(=O)c1ccc(Cl)cc1 | 36.1% | / | 72.2% | 32.8%[59 µM] | 22.0%
Cc1cccc(C)c1-n1cccc1/C=C1/C(=N)N2C(=NC1=O)SN=C2S(C)(=O)=O | -28.2% | / | 7.8% | 31.6µM* | -23.5%
Cc1cccc(C)c1OCc1n[nH]c(=S)n1-c1ccccc1 | -21.0% | -4.3% | 39.9% | 2.51µM* | ?
Cn1c(N)c(N=O)c(=O)n(C)c1=O | -15.3% | -7.7% | 32.9% | 50.1µM* | -11.0%
N#C/C(=N\Nc1ccc(S(=O)(=O)N2CCOCC2)cc1)C(N)=S | ? | -12.1% | ? | 0.562µM* | ?
O=C(c1ccco1)n1nc(-c2ccc(Cl)cc2)nc1NCc1ccc(F)cc1 | -10.4% | / | 38.2% | 11.3%[59 µM] | -10.0%
Cc1ccc2oc(=O)c(/C=C(\O)C(C)(C)C)nc2c1 | ? | -19.8% | 37.2% | ? | -6.2%
CCCCCCCCC(=O)N/N=C(\C)c1cccnc1 | -29.9% | 12.0% | 63.2% | 10µM* | 89.1µM*
Cc1ccc(S(=O)(=O)c2nnn3c2nc(N2CCN(c4ccc(F)cc4)CC2)c2cc(Cl)ccc23)cc1C | 0.8% | / | 25.3% | 7.8%[59 µM] | -5.8%
CCOc1cc2c(cc1/C=C/c1noc(C)c1[N+](=O)[O-])OC(C)C2 (centres undefined) | 1.0% | / | 31.4% | 44.7µM* | 1.5%
O=C(Cn1ncc2c3ccccc3n(Cc3ccccc3)c2c1=O)NCCc1ccc(Cl)cc1 | 1.5% | / | 36.0% | -1.1%[59 µM] | -6.7%
COc1ccc(Cc2noc(CN3CCCN(C4Cc5ccccc5C4)CC3)n2)cc1OC | ? | -13.4% | 33.2% | 39.8µM* | -16.8%
CS(=O)(=O)N(CCC#N)Cc1ccc(/C=C2\C(=O)Nc3ccccc32)o1 | -22.4% | -1.2% | -10.9% | 44.7µM* | -30.1%
CCc1cccc(NC(=O)CCS(=O)(=O)c2ccc(Br)cc2)c1 | 31.6µM* | / | 8.91µM* | 28.2µM* | 11.2µM*
Cc1nccn1CCOc1ccc(Cl)cc1 | 44.7µM* | -5.7% | ? | 8.91µM* | 4.47µM*
CN1CCN(Cc2cccc(Oc3ccccc3)c2)CC1 | 0.1% | / | 18.3% | 70.8µM* | -19.8%
CC(=O)Nc1ccc(NC(=O)COc2ccc(-c3ccc(C#N)cc3)cc2)cc1 | 6.2% | 4.9% | 42.3% | 1.4%[0.501 µM] | 2.1%
CC1=CC(C)(C)Nc2ccc(OC(=O)CN3C(=O)c4cccc5cccc(c45)C3=O)cc21 | 50.1µM* | ? | -21.0% | 8.91µM* | ?
Cc1cc(C)cc(-n2cnc3cc(C(=O)NCCc4ccccc4)ccc32)c1 | -3.7% | / | -7.1% | -6.4%[59 µM] | -30.9%
CCSC1=C(C#N)C(c2ccccc2C)CC(=O)N1 (centres undefined) | 1.0% | / | 41.6% | ? | -5.1%
O=C(O)C(=O)/C(=C\c1ccccc1)c1ccc2ccccc2n1 | 1.5% | / | 35.4% | 79.4µM* | ?
CCC(=O)N1CCc2cc(S(=O)(=O)NC(Cc3ccccc3)C(=O)Nc3ccc(Cl)cc3)ccc21 (centres undefined) | / | / | 41.9% | -5.1%[59 µM] | -3.7%
Brc1ccc(-c2csc(N/N=C/c3ccco3)n2)cc1 | 8.91µM* | / | 10.9% | ? | -32.4%
CCn1c(SCC(=O)N2CCOCC2)nc2sc3c(c2c1=O)CCCC3 | 2.9% | 3.7% | 28.3% | ? | -7.4%
COc1cc(C2C3C(=O)N(Cc4ccccc4)C(=O)C3ON2c2ccccc2)cc(OC)c1O (centres undefined) | ? | -9.4% | -9.7% | 50.1µM* | -32.1%
SMILES | BAZ2B block | L3MBTL1 inh | HP1b binding inh | G9a inh | JMJD2A Tudor inh
Cc1cc(-n2c(C)cc(C(=O)CN3C(=O)C(=O)N(C)C3=O)c2C)no1 | / | 4.4% | 19.5% | / | -12.4%
COCCCn1c(O)c(/C=C2\N=C(C#N)C(=Nc3ccc(C)cc3)O2)sc1=S | 10µM* | -28.1% | ? | ? | ?
Cc1cccc(NS(=O)(=O)c2ccc3[nH]c4c(c3c2)CCCCCC4)c1 | -28.8% | / | 7.9%[57 µM] | 15.8µM* | ?
CCS(=O)(=O)CCSc1nc2ccccc2s1 | 12.8% | 3.2% | 36.1% | ? | -6.5%
C/C=C/C=C/C(=O)N1CC[C@]23c4ccccc4N[C@H]4N(C)c5cccc6c5[C@]42CCN([C@H]6C2OC2(C)C)[C@H]13 (some centres undefined) | 50.1µM* | / | -32.4% | ? | 50.1µM*
COc1ccc(S(=O)(=O)NC(C(=O)OCC(=O)Nc2ccc(N3CCOCC3)cc2)C(C)C)cc1 (centres undefined) | / | / | 10.2% | / | -26.7%
COc1ccc(N2CCN(C(=O)c3oc4ccccc4c3NC(=O)Cc3cccc(OC)c3)CC2)cc1 | ? | / | -21.1% | 39.8µM* | 15.8µM*
CCc1ccc(S(=O)(=O)NCc2ccc3c(c2)CCN3C(=O)c2ccc(C)cc2)cc1 | -2.5% | / | 12.7%[57 µM] | 10.2%[59 µM] | -14.9%
Cc1ccc(NC(=O)Nc2sc(=S)n(C)c2C)cc1 | -2.5% | / | -22.5% | 25.1µM* | -15.4%
CCc1nc(Nc2ccc(N3CCN(C(C)=O)CC3)cc2)c2oc3ccccc3c2n1 | 50.1µM* | 1.3% | -0.4% | ? | ?
CC(=O)c1cccc(NC(=S)NNC(=O)c2ccco2)c1 | 4.8% | 7.6% | 32.6% | 35.5µM* | 3.4%
CCOC(=O)c1ccccc1NC(=O)c1ccc2nc[nH]c2c1 | -5.5% | / | 22.7% | 3.2% | -23.1%
COc1ccc(NC(=O)c2c(NCc3cccc(F)c3)sc3c2CCC3)c(OC)c1 | -23.2% | / | 29.0% | ? | -29.8%
Cc1ccc2nc(C)cc(Nc3ccc4c(c3)OCCO4)c2c1 | 6.7% | / | 8.5% | 44.7µM* | -19.2%
COc1cc(/C=C2/CC/C(=C/c3ccc(O)c(OC)c3)C2=O)ccc1O | ? | -13.8% | -7.3% | ? | -19.1%[11.4 µM]
Cc1ccccc1-c1nc2scc(CCNC(=O)c3ccco3)n2n1 | -13.3% | / | 18.1%[57 µM] | 11.2%[59 µM] | -15.3%
O=C(NC1CCCCC1)c1n[nH]c2c1CC(c1ccccc1)CC2 (centres undefined) | -3.4% | -1.4% | 21.0% | -11.3%[2.33 µM] | -19.7%
COC(=O)C1=C(C)Nc2c(c(=O)n(C)c(=O)n2C)C1c1cccc(O)c1 (centres undefined) | -1.5% | 4.0% | -4.3% | / | -15.8%
CCN(CC)S(=O)(=O)c1cccc(C(=O)N/N=C/c2cc(OC)c(O)c(OC)c2)c1 | 1.0% | -2.8% | 15.2% | 10µM* | -20.4%
CCCN1CCN(CCNC(=O)Nc2ccc(OC)cc2OC)CC1 | -11.6% | / | 23.2% | -3.9%[59 µM] | -11.0%
FC(F)(F)c1cnc(Nc2ccc(N3CCOCC3)cc2)c(Cl)c1 | 35.5µM* | -24.0% | ? | 22.4µM* | ?
CCOc1ccc(NC(=O)C/C(C)=N/NC(=O)COc2ccc(Br)cc2C)cc1 | -20.2% | / | 21.3% | -2.8% | -9.4%
